# Assay results as given in PubChem BioAssay (NCATS).
# Several values for one entry are separate records, joined by “and”; a condition that tells them apart may be missing. Identical values can stand only once. Inconclusive results are not listed. A call without a number means that no potency is given here. More than one record can exist for a structure, and the calls need not agree. Activity calls are given as the source filed them. Unless noted, calls follow the shape of the full dose curve.
# Experiments:
# [1] = Primary qHTS for Huh7 cytotoxicity: counterscreen for inhibitors of MERS-S pseudotyped particle cell entry (AID 1479147); settings: outcome: dose series up to 57.1 µM unless noted
# [2] = Primary qHTS for inhibitors of MERS-S pseudo-typed particle cell entry (AID 1479149); settings: outcome: dose series up to 57.1 µM unless noted; also: nearly all actives have a fitted effect of over 60% in size
# [3] = Primary qHTS for Vero E6 cytotoxicity: counterscreen for inhibitors of SARS-S pseudo-typed particle cell entry (AID 1479150); settings: outcome: dose series up to 57.1 µM unless noted
# [4] = Cytotoxicity counterscreen for inhibitors of SARS-CoV-2 cell entry (AID 1645845); settings: outcome: dose series up to 57.1 µM unless noted; also: nearly all actives have a fitted effect of over 50% in size
# Outline: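 48 h compound treatment (after 1 h preincubation), HEK293-ACE2 cells, 37 C/5% CO2; ATP luminescence endpoint; normalized to cell wells and media blanks.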
# [5] = Primary qHTS to identify inhibitors of SARS-CoV-2 cell entry (AID 1645846); settings: SARS-CoV-2 pseudovirus cell entry assay, luminescence; activity change, negative = inhibition: at 57.1 µM (top of the series) unless noted; also: nearly all actives have a fitted effect of over 45% in size
# Outline: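 HEK293 cells stably expressing human ACE2, pre-treated 1 h with compound, then infected with MLV particles pseudotyped with Wuhan-Hu-1 spike (C-terminal 19-aa truncation). Luciferase luminescence after 48 h at 37 °C, normalised to spike PP and bald PP.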
# [6] = molecular target: Androgen receptor (Homo sapiens) (UniProt P10275); assay: qHTS assay for small molecule agonists of androgen receptor signaling (AID 588515; active = well fitted curve in the direction sought with a large enough effect in the signal ratio, with a control signal flat; the % refers to the signal ratio); settings: AR-UAS-bla HEK293, beta-lactamase ratio, agonist 16 h; stronger effect = higher value
# Sequence of Androgen receptor (Homo sapiens) (P10275 whole entry, looked up): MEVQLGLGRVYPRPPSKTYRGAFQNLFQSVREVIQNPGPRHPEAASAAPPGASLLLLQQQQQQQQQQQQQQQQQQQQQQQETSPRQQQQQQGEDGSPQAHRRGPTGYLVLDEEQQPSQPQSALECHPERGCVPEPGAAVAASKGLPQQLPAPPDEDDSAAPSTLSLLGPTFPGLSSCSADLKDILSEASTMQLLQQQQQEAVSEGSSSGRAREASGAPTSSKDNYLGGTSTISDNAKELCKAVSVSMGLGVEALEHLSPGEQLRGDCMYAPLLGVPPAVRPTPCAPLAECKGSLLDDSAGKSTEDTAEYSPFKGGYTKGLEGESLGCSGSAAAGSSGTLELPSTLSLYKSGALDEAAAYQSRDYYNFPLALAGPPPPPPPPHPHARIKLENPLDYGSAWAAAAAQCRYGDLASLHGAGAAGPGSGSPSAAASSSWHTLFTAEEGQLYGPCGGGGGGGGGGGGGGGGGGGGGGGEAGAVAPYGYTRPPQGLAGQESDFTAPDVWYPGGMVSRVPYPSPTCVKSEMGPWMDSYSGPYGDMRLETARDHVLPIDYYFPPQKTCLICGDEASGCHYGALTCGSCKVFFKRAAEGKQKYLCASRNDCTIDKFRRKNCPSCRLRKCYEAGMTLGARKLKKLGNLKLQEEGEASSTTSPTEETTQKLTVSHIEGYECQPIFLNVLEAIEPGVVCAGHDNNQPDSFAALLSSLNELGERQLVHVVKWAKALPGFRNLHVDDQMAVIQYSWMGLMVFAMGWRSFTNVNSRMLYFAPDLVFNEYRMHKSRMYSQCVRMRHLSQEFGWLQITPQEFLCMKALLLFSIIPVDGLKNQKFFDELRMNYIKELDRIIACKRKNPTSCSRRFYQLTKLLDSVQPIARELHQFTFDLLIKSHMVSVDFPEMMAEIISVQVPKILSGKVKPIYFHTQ
# Outline: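 EC50 and efficacy came from Hill fits of titrations (up to 92 uM) normalized to 30 nM R1881 as 100% and DMSO as 0%. Compound exposure was 16 h at 37 C on AR-UAS-bla HEK293 cells, with a 405/460/530 nm CCF4 fluorescence read.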
# [7] = molecular target: Androgen receptor (Homo sapiens) (UniProt P10275); assay: qHTS assay for small molecule antagonists of androgen receptor signaling (AID 588516; active = well fitted curve in the direction sought with a large enough effect in the signal ratio, with a control signal flat, not every such curve was filed as active; the % refers to the signal ratio; also: potency is read from the fitted curve at half-maximal effect)
# Outline: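 AR-UAS-bla GripTite HEK 293 cells (2000/well) treated with compound titrations plus 10 nM R1881 for 16 h at 37C. Beta-lactamase read by CCF4 FRET (460/530 nm); IC50 from Hill fits, normalized to R1881 and DMSO control wells.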
# [8] = molecular target: Bile acid receptor (Homo sapiens) (UniProt Q96RI1); assay: qHTS assay for small molecule antagonists of farnesoid X receptor signaling (AID 588526)
# Sequence of Bile acid receptor (Homo sapiens) (Q96RI1 whole entry, looked up): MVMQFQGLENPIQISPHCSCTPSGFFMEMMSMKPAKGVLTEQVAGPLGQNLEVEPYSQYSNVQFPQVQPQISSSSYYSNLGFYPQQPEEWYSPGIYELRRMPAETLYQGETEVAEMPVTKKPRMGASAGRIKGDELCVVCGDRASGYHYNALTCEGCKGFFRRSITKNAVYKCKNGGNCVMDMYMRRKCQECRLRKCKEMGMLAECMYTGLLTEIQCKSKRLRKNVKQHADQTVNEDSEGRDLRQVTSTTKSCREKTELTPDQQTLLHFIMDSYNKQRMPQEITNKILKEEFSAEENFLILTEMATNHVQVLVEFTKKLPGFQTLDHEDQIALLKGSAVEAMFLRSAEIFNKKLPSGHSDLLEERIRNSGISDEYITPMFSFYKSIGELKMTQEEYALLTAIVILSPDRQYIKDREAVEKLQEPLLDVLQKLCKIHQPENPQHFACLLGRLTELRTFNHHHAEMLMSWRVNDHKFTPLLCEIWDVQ
# Outline: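 Beta-lactamase reporter antagonist mode: HEK293T FXR-UAS-bla cells, titrated compound, CDCA stimulation, 16 h 37 C, CCF4 dye 2 h RT. Data normalized to CDCA 50 uM and DMSO; Hill-fit IC50.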
# [9] = molecular target: Bile acid receptor (Homo sapiens) (UniProt Q96RI1); assay: qHTS assay for small molecule agonists of farnesoid X receptor signaling (AID 588527); settings: HEK293T FXR-UAS-bla, beta-lactamase ratio, 16 h; stronger effect = higher value
# Outline: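 Agonist-mode beta-lactamase reporter in GeneBLAzer FXR-UAS-bla HEK293T cells, titration up to 92 uM, 16 h exposure at 37 C, CCF4 fluorescence. Response scaled to DMSO (0%) and 100 uM chenodeoxycholic acid (100%), then Hill-fitted for EC50 and efficacy.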
# [10] = molecular target: Peroxisome proliferator-activated receptor delta (Homo sapiens) (UniProt Q03181); assay: qHTS assay for small molecule agonists of peroxisome proliferator-activated receptor delta signaling (AID 588534)
# Sequence of Peroxisome proliferator-activated receptor delta (Homo sapiens) (Q03181 whole entry, looked up): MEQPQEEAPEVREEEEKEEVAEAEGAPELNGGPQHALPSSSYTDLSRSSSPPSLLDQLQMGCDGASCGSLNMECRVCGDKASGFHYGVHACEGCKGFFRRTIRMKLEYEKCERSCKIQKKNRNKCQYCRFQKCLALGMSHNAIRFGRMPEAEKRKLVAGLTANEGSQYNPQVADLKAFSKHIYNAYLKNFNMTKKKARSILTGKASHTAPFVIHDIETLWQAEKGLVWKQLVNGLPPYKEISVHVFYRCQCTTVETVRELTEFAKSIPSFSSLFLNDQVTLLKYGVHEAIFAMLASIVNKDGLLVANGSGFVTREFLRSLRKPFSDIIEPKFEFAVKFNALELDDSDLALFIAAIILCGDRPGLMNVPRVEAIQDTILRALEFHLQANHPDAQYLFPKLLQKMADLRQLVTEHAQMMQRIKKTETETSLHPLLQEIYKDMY
# Outline: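 Cell-based beta-lactamase reporter assay run in agonist mode: cells seeded and incubated 5 hrs at 37 C, compounds added and incubated 18 hrs at 37 C. CCF4 dye fluorescence read after 2 hrs at RT; EC50 and efficacy from Hill fits.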
# [11] = qHTS assay for small molecule antagonists of peroxisome proliferator-activated receptor delta signaling (AID 588535); settings: HEK293T PPARd-UAS-bla, beta-lactamase FRET ratio, 18 h; 460 nm channel;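 also: cells co-treated with a PPAR-delta agonist as stimulator during compound exposure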
# Outline: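 Cell-based beta-lactamase assay in antagonist mode: 4000 HEK293T PPAR-delta-UAS-bla cells per well, 5 hr preincubation then 18 hr compound incubation at 37 C. IC50 obtained by Hill equation fitting.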
# [12] = molecular target: Peroxisome proliferator-activated receptor gamma (Homo sapiens) (UniProt P37231); assay: qHTS assay for small molecule agonists of peroxisome proliferator-activated receptor gamma signaling (AID 588536; active = well fitted curve in the direction sought with a large enough effect in the signal ratio, with a control signal flat, not every such curve was filed as active; the % refers to the signal ratio)
# Sequence of Peroxisome proliferator-activated receptor gamma (Homo sapiens) (P37231 whole entry, looked up): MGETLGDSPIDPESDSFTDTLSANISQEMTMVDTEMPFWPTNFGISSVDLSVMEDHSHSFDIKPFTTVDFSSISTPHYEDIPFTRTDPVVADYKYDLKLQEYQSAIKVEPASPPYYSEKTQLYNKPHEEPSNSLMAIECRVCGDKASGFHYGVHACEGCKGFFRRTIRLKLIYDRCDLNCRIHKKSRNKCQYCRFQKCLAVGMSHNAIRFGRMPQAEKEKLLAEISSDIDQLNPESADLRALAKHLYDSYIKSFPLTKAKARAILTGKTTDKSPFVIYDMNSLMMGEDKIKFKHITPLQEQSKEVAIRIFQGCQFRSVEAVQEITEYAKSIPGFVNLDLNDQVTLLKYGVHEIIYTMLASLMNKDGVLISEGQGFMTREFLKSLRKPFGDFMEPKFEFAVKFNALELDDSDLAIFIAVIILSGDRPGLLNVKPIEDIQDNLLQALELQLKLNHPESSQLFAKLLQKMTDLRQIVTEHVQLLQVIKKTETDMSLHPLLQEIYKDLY
# Outline: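 Ratiometric blue/green fluorescence (405 nm excitation; 460 and 530 nm emission) from CCF4-loaded HEK293 reporter cells serves as signal. Exposure to test compounds lasts 16 h at 37 C in medium containing 1% charcoal/dextran-treated serum.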
# [13] = molecular target: Peroxisome proliferator-activated receptor gamma (Homo sapiens) (UniProt P37231); assay: qHTS assay for small molecule antagonists of peroxisome proliferator-activated receptor gamma signaling (AID 588537; active = well fitted inhibition curve with a large enough effect in the signal ratio, with a control signal flat, not every such curve was filed as active; the % refers to the signal ratio;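 also: reporter cells co-stimulated with 50 nM rosiglitazone agonist during compound treatment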)
# Outline: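 Inhibitors of agonist-stimulated UAS-bla reporter activity were sought in HEK293 cells; rosiglitazone (50 nM) defined full signal and DMSO baseline. Curves fitted to Hill model gave IC50 and efficacy.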
# [14] = molecular target: Vitamin D3 receptor (Homo sapiens) (UniProt P11473); assay: qHTS assay for small molecule antagonists of vitamin D receptor signaling (AID 588541);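 also: receptor activated by calcitriol during compound treatment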
# Sequence of Vitamin D3 receptor (Homo sapiens) (P11473 whole entry, looked up): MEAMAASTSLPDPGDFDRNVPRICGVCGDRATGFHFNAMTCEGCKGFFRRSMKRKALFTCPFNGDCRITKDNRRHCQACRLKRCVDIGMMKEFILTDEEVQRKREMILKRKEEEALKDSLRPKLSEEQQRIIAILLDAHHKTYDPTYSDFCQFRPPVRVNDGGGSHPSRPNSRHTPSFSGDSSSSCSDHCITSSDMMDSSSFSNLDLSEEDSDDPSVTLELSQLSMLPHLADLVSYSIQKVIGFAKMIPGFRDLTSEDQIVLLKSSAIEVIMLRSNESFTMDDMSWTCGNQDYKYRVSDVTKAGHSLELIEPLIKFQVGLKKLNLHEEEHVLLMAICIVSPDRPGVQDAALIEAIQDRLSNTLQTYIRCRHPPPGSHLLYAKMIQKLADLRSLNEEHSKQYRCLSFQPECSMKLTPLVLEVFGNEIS
# Outline: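 Antagonist-mode beta-lactamase reporter assay: HEK293T VDR-UAS-bla cells were exposed to titrated compound alongside 1-alpha,25-dihydroxyvitamin D3 at 3 nM final for 16 h. Values were normalized to the 50 nM agonist control and DMSO basal, with IC50 and efficacy from Hill equation fits.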
# [15] = molecular target: Vitamin D3 receptor (Homo sapiens) (UniProt P11473); assay: qHTS assay for small molecule agonists of vitamin D receptor signaling (AID 588543)
# Outline: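 VDR-UAS-bla HEK293T cells, 2000/well, 2% charcoal-stripped FBS; compound titration 16 h at 37 C; CCF4 beta-lactamase ratio read. Normalized to 50 nM 1-alpha,25-dihydroxyvitamin D3 (100%) and DMSO; Hill fit gives EC50, efficacy.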
# [16] = molecular target: Thyroid hormone receptor beta (Homo sapiens) (UniProt P10828); assay: qHTS assay for small molecule agonists of thyroid hormone receptor beta signaling (AID 588545)
# Sequence of Thyroid hormone receptor beta (Homo sapiens) (P10828 whole entry, looked up): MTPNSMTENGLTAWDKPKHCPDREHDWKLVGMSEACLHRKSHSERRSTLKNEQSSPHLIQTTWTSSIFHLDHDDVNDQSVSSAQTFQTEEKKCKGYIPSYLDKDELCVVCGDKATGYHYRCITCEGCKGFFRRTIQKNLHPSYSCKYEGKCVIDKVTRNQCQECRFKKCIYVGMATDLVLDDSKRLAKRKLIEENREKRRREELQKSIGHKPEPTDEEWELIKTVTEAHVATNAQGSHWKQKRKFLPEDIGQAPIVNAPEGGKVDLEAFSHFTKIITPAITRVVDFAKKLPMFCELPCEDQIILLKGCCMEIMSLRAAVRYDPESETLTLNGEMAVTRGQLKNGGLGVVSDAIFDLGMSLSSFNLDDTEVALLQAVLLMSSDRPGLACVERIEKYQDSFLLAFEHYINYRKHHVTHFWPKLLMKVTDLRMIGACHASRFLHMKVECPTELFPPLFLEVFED
# Outline: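 Agonist activity was read as beta-lactamase CCF4 fluorescence (405 ex, 460/530 em), scaled between DMSO (0%) and 10 nM T3 (100%), then Hill-fitted for EC50 and efficacy. HEK 293 TR-UAS-bla cells in 2% charcoal/dextran FBS medium were exposed 18 h at 37 C.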
# [17] = qHTS assay for small molecule antagonists of retinoid X receptor alpha signaling (AID 588546; active = well fitted inhibition curve with a large enough effect in the signal ratio, with a control signal flat, not every such curve was filed as active; the % refers to the signal ratio;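 also: cells stimulated with 9-cis-retinoic acid as agonist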); settings: HEK293T RXRa-UAS-bla, beta-lactamase ratio, antagonist mode; measured here: W530 green channel, cytotoxicity proxy
# Outline: (§1)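 Beta-lactamase reporter inhibition, read as CCF4 fluorescence ratio (ex 405, em 460/530 nm) after 2 h at RT. HEK293T UAS-bla cells, 2500/well, were stimulated with 9-cis-RA at 500 or 100 nM final alongside test compound for 18 h at 37 C.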
# [18] = molecular target: Retinoic acid receptor RXR-alpha (Homo sapiens) (UniProt P19793); assay: as above; settings: HEK293T RXRa-UAS-bla, beta-lactamase ratio, antagonist mode
# Sequence of Retinoic acid receptor RXR-alpha (Homo sapiens) (P19793 whole entry, looked up): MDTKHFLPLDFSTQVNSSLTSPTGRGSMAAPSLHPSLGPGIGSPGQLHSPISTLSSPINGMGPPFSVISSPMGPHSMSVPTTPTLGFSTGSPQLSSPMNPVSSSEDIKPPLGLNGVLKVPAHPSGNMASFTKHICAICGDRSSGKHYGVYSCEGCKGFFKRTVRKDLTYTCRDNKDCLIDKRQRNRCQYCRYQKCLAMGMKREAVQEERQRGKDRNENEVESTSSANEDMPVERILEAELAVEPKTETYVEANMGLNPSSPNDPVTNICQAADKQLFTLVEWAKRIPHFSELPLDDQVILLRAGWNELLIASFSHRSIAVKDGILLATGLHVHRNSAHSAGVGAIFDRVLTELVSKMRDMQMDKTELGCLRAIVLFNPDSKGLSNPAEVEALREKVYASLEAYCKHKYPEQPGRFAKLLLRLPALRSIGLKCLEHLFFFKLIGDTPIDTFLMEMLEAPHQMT
# Outline: as §1
# [19] = molecular target: Thyroid hormone receptor beta (Homo sapiens) (UniProt P10828); assay: qHTS assay for small molecule antagonists of thyroid hormone receptor beta signaling (AID 588547; active = well fitted inhibition curve with a large enough effect in the signal ratio, with a control signal flat, not every such curve was filed as active; the % refers to the signal ratio;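 also: cells stimulated with 0.4 nM T3 agonist during compound exposure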); settings: TR-UAS-bla HEK293, beta-lactamase ratio, antagonist mode, 18 h
# Outline: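 Inhibition of T3-driven (0.4nM final) beta-lactamase reporter activity was measured over 0.59 nM to 92 uM compound after 18 h at 37 C. The cells were GripTite HEK293 TR-UAS-bla in charcoal/dextran-stripped serum, with CCF4 ratio read-out and IC50 from Hill fits.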
# [20] = qHTS assay for small molecule agonists of the antioxidant response element (ARE) signaling pathway (AID 651741; active = well fitted activation curve with a large enough effect in the signal ratio; the % refers to the signal ratio; also: potency is read from the fitted curve at half-maximal effect)
# Outline: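 Seeding 2,000 ARE-bla HepG2 cells per well preceded a 5 h incubation at 37 C/5% CO2 and a 16 h compound exposure at 37 C. Beta-lactamase reporter activity was then quantified by fluorescence after 2 h with LiveBLAzer B/G FRET substrate.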
# [21] = qHTS assay for small molecule activators of the p53 signaling pathway (AID 651743; active = well fitted activation curve with a large enough effect in the signal ratio, not every such curve was filed as active; the % refers to the signal ratio); settings: HCT-116 p53RE-bla, beta-lactamase FRET ratio, 16 h; activation: stronger effect = higher value
# Outline: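 Screen for p53 pathway agonists uses stably transfected p53RE-bla HCT-116 cells, 4,000 per well, treated 16 h at 37 C with compounds in DMSO.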
# [22] = qHTS assay for small molecule activators of the nuclear factor-kappa B (NF-kB) signaling pathway (AID 651749; active = well fitted activation curve with a large enough effect in the signal ratio; the % refers to the signal ratio); settings: NF-kB-bla ME-180 cells, beta-lactamase FRET ratio, 16 h; activation: stronger effect = higher value
# Outline: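 Stably transfected ME-180 line; NF-kB response element upstream of beta-lactamase. Treatment: compound or DMSO, 16 hr. Detection: fluorescent FRET substrate.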
# [23] = qHTS assay for environmental chemicals that activate the Aryl hydrocarbon Receptor (AhR) signaling pathway (AID 651777; active = well fitted curve in the direction sought with a large enough effect; an effect the other way counts as inactive or inconclusive; also: nearly all actives have a fitted effect of over 15% in size); settings: 1A2-DRE human hepatoma cells, luciferase, 24 h; activation: stronger effect = higher value
# Outline: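 Following a 24 hr incubation with test chemicals at 37 C and 5% CO2, 1A2-DRE human hepatoma cells received One-Glo reagent; after 30 min at room temperature, luciferase output reflected CYP1A2 induction via AhR.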
# [24] = molecular target: Peroxisome proliferator-activated receptor alpha (Homo sapiens) (UniProt Q07869); assay: qHTS assay for small molecule agonists of the peroxisome proliferator-activated receptor alpha (PPARalpha) signaling pathway (AID 651778; active = well fitted curve in the direction sought with a large enough effect; an effect the other way counts as inactive or inconclusive); settings: PathHunter PPARalpha complementation, chemiluminescence, 6 h; stronger effect = higher value
# Sequence of Peroxisome proliferator-activated receptor alpha (Homo sapiens) (Q07869 whole entry, looked up): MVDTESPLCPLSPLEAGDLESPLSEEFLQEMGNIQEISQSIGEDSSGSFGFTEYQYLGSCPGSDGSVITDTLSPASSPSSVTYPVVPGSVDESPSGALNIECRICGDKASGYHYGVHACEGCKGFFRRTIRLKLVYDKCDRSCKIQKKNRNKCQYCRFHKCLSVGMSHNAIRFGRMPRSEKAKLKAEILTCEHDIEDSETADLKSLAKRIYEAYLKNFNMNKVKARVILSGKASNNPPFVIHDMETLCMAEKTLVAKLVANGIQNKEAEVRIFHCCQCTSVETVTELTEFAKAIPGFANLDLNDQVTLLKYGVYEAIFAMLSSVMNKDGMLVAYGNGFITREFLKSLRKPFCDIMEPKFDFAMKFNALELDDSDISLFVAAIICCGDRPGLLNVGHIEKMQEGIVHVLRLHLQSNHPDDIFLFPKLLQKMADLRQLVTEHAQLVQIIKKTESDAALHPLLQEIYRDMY
# Outline: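 Chemiluminescence from complemented enzyme reported PPARalpha activation in cells after 6 hr of compound treatment at 37 C. The detection reagent was incubated for 60 min at room temperature, and compounds were scored as agonists.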
# [25] = qHTS assay for small molecule agonists of the antioxidant response element (ARE) signaling pathway measured by Nrf2-dependant transcriptional activity - cell viability counter screen (AID 720653; active = well fitted curve in the direction sought with a large enough effect in the repeat runs; an effect the other way counts as inactive or inconclusive); settings: ARE-bla HepG2 viability, CellTiter-Glo ATP luminescence, 16 h; stronger effect = lower value
# Outline: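 Cytotoxicity counter screen: intracellular ATP quantified by CellTiter-Glo luminescence in the same ARE-bla HepG2 plates, after 16 h compound exposure and a 2 h beta-lactamase substrate step.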
# [26] = qHTS assay for cell viability of HEK293 cells (AID 743288; active = well fitted curve in the direction sought with a large enough effect; an effect the other way counts as inactive or inconclusive; also: nearly all actives have a fitted effect of over 50% in size); settings: ATP luminescence (CellTiter-Glo), 18 h; max response: stronger effect = lower value
# Outline: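 Parental HEK293 cells, 2,000 per well, preincubated at least 5 h at 37 C, then exposed to compounds in DMSO for 18 h at 37 C. Viability by CellTiter-Glo ATP luminescence after 30 min at room temperature.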
# [27] = qHTS assay for cell viability of the p53RE-bla HCT-116 cell line (AID 743292; active = well fitted curve in the direction sought with a large enough effect; an effect the other way counts as inactive or inconclusive; also: nearly all actives have a fitted effect of over 55% in size)
# Outline: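 After plating at 4,000 cells per well and a 5 h rest at 37 C, HCT-116 cells carrying p53RE-bla received test chemicals in DMSO. Sixteen hours later at 37 C, CellTiter-Glo was added and luminescence recorded following 30 min at room temperature.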
# [28] = molecular target: Glutathione peroxidase 1 (Homo sapiens) (UniProt P07203); assay: Primary qHTS Assay for Inhibitors of Recombinant Selenoprotein Glutathione Peroxidase 1 (GPX1) (AID 1845191; active = well fitted curve in the direction sought with a large enough effect; an effect the other way counts as inactive or inconclusive; also: nearly all actives have a fitted effect of over 65% in size)
# Sequence of Glutathione peroxidase 1 (Homo sapiens) (P07203 whole entry, looked up): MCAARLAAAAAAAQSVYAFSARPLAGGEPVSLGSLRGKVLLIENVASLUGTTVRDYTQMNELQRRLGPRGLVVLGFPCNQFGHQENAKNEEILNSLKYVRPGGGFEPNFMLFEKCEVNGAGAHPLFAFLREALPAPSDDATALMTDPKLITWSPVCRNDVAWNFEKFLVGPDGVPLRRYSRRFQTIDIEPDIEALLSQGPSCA
# Outline: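 10 nM GPX1 + cpd, 30 min RT; start w/ 1 mM GSH, 0.5 mM cumene hydroperoxide, 0.5 mM NADPH, 100 nM GR, 0.01% BSA; buffer 50 mM Tris-HCl pH 7.5, 2 mM EDTA, 150 mM NaCl; Fl 340/450, 0 & 15 min.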
# [29] = molecular target: Phospholipid hydroperoxide glutathione peroxidase GPX4 (Homo sapiens) (UniProt P36969); assay: Primary qHTS Assay for Inhibitors of Recombinant Selenoprotein Glutathione Peroxidase 4 (GPX4) (AID 1845192; active = well fitted curve in the direction sought with a large enough effect; an effect the other way counts as inactive or inconclusive; also: nearly all actives have a fitted effect of over 65% in size)
# Sequence of Phospholipid hydroperoxide glutathione peroxidase GPX4 (Homo sapiens) (P36969 whole entry, looked up): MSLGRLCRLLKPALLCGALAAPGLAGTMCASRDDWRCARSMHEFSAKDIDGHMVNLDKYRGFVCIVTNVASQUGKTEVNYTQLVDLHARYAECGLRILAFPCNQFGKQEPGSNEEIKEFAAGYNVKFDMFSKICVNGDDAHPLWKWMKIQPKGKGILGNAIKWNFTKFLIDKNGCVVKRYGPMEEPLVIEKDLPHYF
# Outline: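 NADPH consumption, followed by fluorescence at 340/450 nm between 0 and 15 min, reports GPX4 activity via coupled glutathione reductase (100 nM). Enzyme 200 nM was pre-exposed to compound 30 min; 0.5 mM cumene hydroperoxide and 1 mM GSH served as substrates.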
smiles,measurement,setting,value
O=C(O)c1cc2ccccc2c(Cc2c(O)c(C(=O)O)cc3ccccc23)c1O,Potency,[1],inactive
same,Potency,[2],inactive
same,Potency,[3],inactive
same,Potency,[4],inactive
same,Potency,[5],inactive
CC(COc1ccc(Oc2ccccc2)cc1)Oc1ccccn1 (centres undefined),activation,[6],-2.33% (inactive)
same,Potency,[7],inactive and 39.8 µM (active)
same,outcome,[8],inactive
same,activation,[9],0.631% (inactive) and 1.01% (inactive)
same,outcome,[10],inactive
same,max response,[11],11.7% and -13.8%
same,outcome,[12],inactive
same,Potency,[13],inactive
same,outcome,[14],inactive
same,outcome,[15],inactive
same,outcome,[16],inactive
same,max response,[17],-19.9% and -8.14%
same,max response,[18],-8.09% (inactive) and -10.1% (inactive)
same,activity change % (negative = inhibition),[19],4.1% (inactive) and -8.02% (inactive)
same,Potency,[20],48.6 µM (active) and 27.3 µM (active)
same,activation,[21],-3.04% (inactive) and -2.31% (inactive)
same,activation,[22],-1.12% (inactive) and 0.467% (inactive)
same,activation,[23],13% (inactive)
same,max response,[24],-1.27% (inactive) and -0.944% (inactive)
same,max response,[25],2.4% (inactive) and -4.17% (inactive)
same,max response,[26],-1.69% (inactive) and -16.3% (inactive)
same,Potency,[27],inactive
same,Potency,[1],inactive
same,Potency,[2],inactive
same,Potency,[3],inactive
same,Potency,[4],inactive
same,"activity change, negative = inhibition",[5],-5.43%
same,Potency,[28],inactive
same,Potency,[29],inactive
